# PLK1 PBD block = PLK1 (human) polo-box domain binding inhibition; actives 2.8% (n = 360,000); Potency, µM, for the others: max response, negative = inhibition, hits mostly inhibitors; P53350; Plk1 PBD binding of FITC phosphopeptide, fluorescence polarization; AID 720504; further: series mostly up to about 57 µM; nearly all actives have a fitted effect of over 65% in size
# Target sequence (P53350 whole entry, looked up, the tested form may be a part): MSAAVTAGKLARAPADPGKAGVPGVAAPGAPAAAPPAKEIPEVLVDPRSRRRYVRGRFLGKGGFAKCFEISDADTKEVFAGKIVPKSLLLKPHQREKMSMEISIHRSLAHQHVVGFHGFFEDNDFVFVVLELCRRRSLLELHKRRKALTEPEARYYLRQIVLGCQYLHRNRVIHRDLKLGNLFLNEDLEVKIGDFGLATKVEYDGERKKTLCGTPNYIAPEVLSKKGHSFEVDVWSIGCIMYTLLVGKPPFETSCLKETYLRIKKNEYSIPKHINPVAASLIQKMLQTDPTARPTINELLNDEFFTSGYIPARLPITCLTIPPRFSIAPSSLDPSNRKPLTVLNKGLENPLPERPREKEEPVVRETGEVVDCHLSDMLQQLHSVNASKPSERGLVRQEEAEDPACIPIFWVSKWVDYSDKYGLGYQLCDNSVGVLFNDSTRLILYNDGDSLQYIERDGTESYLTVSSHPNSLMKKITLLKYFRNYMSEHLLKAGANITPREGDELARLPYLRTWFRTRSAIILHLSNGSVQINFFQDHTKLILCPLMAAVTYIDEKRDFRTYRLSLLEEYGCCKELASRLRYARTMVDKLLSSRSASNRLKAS
# VDR inhibitor = inhibitors of human vitamin D receptor; Potency, µM, without a hit: max response, negative = inhibition, hits mostly inhibitors; P11473; actives 0.93% (n = 400,000); VDR-SRC2-3 peptide fluorescence polarization, 2 h
#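 Inhibition of the VDR/SRC2-3 peptide interaction is quantified by fluorescence polarization. Compounds (23 nl, pintool) incubate with the reagents for 2 hours at ambient room temperature.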
# TDP1 cell noCPT = qHTS for Inhibitors of human tyrosyl-DNA phosphodiesterase 1 (TDP1): qHTS in cells in absence of CPT | Potency, µM (top dose mostly 46.2 µM), for inactives: top-dose activity change, negative = growth inhibition, actives largely listed as inhibitors | actives 15% (n = 420,000) | DT40 Tdp1-/- hTDP1 cells, no CPT, ATP luminescence, 48 h | AID 686978, 2013; further: nearly all actives have a fitted effect of over 55% in size
#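 Readout: luminescence from CellTiter-Glo after 30 min in the dark at RT. Cells: DT40 Tdp1-/- with stable hTDP1, 400/well. Exposure: compounds alone, ≥48 hr, 37 °C.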
# TDP1 block = TDP1 (human) enzyme inhibition; recombinant TDP1, AlphaScreen DNA substrate cleavage; Potency, µM (doses to about 130 µM), inactives show at the top dose activity change, negative = inhibition, actives largely listed as inhibitors; actives 0.28% (n = 350,000); AID 485290; further: nearly all actives have a fitted effect of over 40% in size
#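 Tdp1 1 nM final; 15 min RT w/ cpd; substrate 15 nM, 5 min; beads 10 ug/ml, 10 min; AlphaScreen read. Neg ctrl: no enzyme.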
# GCN5L2 inh = GCN5L2 (KAT2A) acetyltransferase inhibition; GCN5L2 HAT assay, ThioGlo1 CoA-SH fluorescence; Potency, µM (doses to about 58.9 µM), without a hit: top-dose activity change, negative = inhibition, actives largely listed as inhibitors; Q92830; actives 0.21% (n = 390,000)
#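 Titration-based screen in which CoA formation is detected via maleimide probe ThioGlo1 (50uM) turning fluorescent on thiol reaction; substrates H3(1-25) 75uM and acetyl-CoA 70uM, GCN5L2 20nM, 20 min incubation at room temperature.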
# TDP1 cell CPT = growth inhibition of DT40 Tdp1-/-;hTDP1 cells with camptothecin (screen for TDP1 inhibitors) | chicken DT40 Tdp1-/-;hTDP1 cells + 20 nM CPT, ATP luminescence, 48 h | Potency, µM (series often up to 46.2 µM), without a hit: top-dose activity change, negative = growth inhibition, hits mostly inhibitors | actives 12% (n = 420,000); further: nearly all actives have a fitted effect of over 55% in size
#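 Chicken DT40 Tdp1-/- cells stably complemented with human TDP1 were seeded at 400 cells/well in medium containing 20 nM camptothecin, exposed to pin-transferred compounds, and grown at 37 °C for at least 48 hr. Viability was read as ATP luminescence.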
# Starred values were filed as active, the others as inactive; ? = inconclusive; / = no result shown; [ ] = remark or other dose. An excerpt weighted towards active compounds, which were near 18% of everything screened. The call rests on the fitted dose curve; in most records, active means well fitted curve in the direction sought with a large enough effect; inconclusive means small, poorly fitted or top-dose-only effect, or another doubt; inactive means no such curve, though single readings can be large; an effect the other way counts as inactive or inconclusive. On the % scale 0 is the no-effect control and ±100 the full control effect; potency means the concentration at half of the fitted maximal effect.
SMILES,PLK1 PBD block,VDR inhibitor,TDP1 cell noCPT,TDP1 block,GCN5L2 inh,TDP1 cell CPT
CCOC(=O)c1cccc(NC(=S)NCc2ccc(C)cc2)c1,4.1%,9.5%,-3.3%,3.6%,-0.3%,-4.4%
Cc1nc2ccc([N+](=O)[O-])cc2s1,?,-10.3%,16.4%,0.5%,-6.7%,18.2%
COc1ccccc1CC(=O)Nc1cc(S(=O)(=O)N2CCOCC2)ccc1N1CCOCC1,2.7%,22.1%,-4.2%,2.8%,0.2%,-21.5%
CN(C)CCCNc1nccc(N2CCN(C)CC2)n1,/,/,-13.3%,/,/,-25.7%
CCN1C(=O)[C@H]2[C@@H](c3ccc(-c4ccc(F)cc4)cc3)N3CCCC[C@@]3(C(=O)OC)[C@H]2C1=O,-0.3%,3.7%,?,-3.6%,-10.6%,?
Cc1cc(N2CCOCC2)nc(SCC(=O)c2ccccc2)n1,-1.7%,-8.3%,-18.0%,5.1%,-1.8%,-12.1%
COc1ccc(C(C)NC(=O)c2ccccc2)cc1 (stereo not drawn),-4.8%,-13.7%,-8.8%,2.3%,-20.3%,-6.5%
S=c1[nH]nc(Nc2ccc(Cl)cc2)s1,13.4µM*,?,-19.0%,8.7%,-24.8%,-0.5%
CC(C)(C)NC(=O)C(CCc1ccccc1)n1c(=O)c(-c2cc3ccccc3[nH]2)nc2ccccc21 (stereo not drawn),-4.8%,/,13µM*,/,/,14.6µM*
COc1cccc(-c2cn3c(n2)sc2cc(C(=O)NC4CCCCCC4)ccc23)c1,/,1.5%,?,-2.6%,-6.1%,?
Cc1cccc(NC(=O)c2sc3nc4c(cc3c2N)CN(Cc2ccccc2)CC4)c1,/,-1.1%,18.4µM*,-2.3%,-0.8%,14.6µM*
COC(=O)[C@]12CCCCC=C1N(Cc1ccc3c(c1)OCO3)C(=O)[C@H](CC(=O)NCC13CC4CC(CC(C4)C1)C3)C2,1.9%,/,18.4µM*,/,/,?
Cc1nc(N2CCCCC2)sc1C(=O)c1ccc(SCCO)c([N+](=O)[O-])c1,8.44µM*,?,18.4µM*,8.1%,-19.4%,?
FC(F)(F)c1cccc(-c2cc3nc(NCCCn4ccnc4)ccn3n2)c1,-13.1%,/,?,/,/,?
COc1ccccc1CNC(=O)[C@H](C)N1C(=O)N2CCc3c([nH]c4ccccc34)[C@@]2(C)C1=O,-19.0%,-0.6%,18.4µM*,/,-18.1%,29.1µM*
CCCCCC(=O)N1CCCCC1,-6.4%,9.3%,-10.4%,/,-3.6%,4.7%
Cc1ccc(CS/C(Nc2ccccc2C)=C(\C#N)C(N)=O)c(C)c1,-6.4%,-9.3%,?,3.1%,-4.2%,?
Cc1ccc(Nc2n[nH]c(=S)s2)cc1,23.8µM*,/,-12.4%,/,/,-2.7%
CCc1nc(CN2CCN(c3cc(C(F)(F)F)ccn3)CC2)c(C)[nH]1,-5.5%,0.1%,16.4µM*,/,1.5%,23.1µM*
c1ccc(C[C@H]2CN=C(Nc3ccccc3)N2CCC2CCCC2)cc1,-4.3%,-12.7%,14.6µM*,-0.6%,2.0%,?
COc1ccc(C(N)c2csc(Nc3ccc(S(C)(=O)=O)cc3)n2)cc1 (stereo not drawn),-11.8%,/,?,/,/,23.1µM*
COc1ccc(Cc2c(C3CCCCC3)nc3c(Cl)cc(C(F)(F)F)cn23)c(C)c1,-13.0%,/,?,/,/,18.4µM*
CCOC(=O)c1ccc(N2C=C(C(=O)OC)C(c3ccc(OC)c(O)c3)C(C(=O)OC)=C2)cc1,1.3%,1.3%,-13.2%,/,13.7%,?
CC(=O)N1CCC(C(=O)OCc2ccccc2F)(c2ccccc2)CC1,-16.3%,-9.9%,20.6µM*,0.0%,-2.4%,?
O=C1c2ccccc2C(Nc2ccc(S(=O)(=O)N3CCCCC3)cc2)N1Cc1ccco1 (stereo not drawn),-9.9%,?,?,6.9%,-19.6%,?
SMILES,PLK1 PBD block,VDR inhibitor,TDP1 cell noCPT,TDP1 block,GCN5L2 inh,TDP1 cell CPT
COc1ccc(C(NC(=O)C2CCN(Cc3cc(OC)cc(OC)c3)CC2)c2ccccn2)cc1 (stereo not drawn),3.2%,/,-29.3%,/,/,2.3%
O=c1c2ccccc2n2c(-c3ccccc3F)nnc2n1CCc1ccccc1,/,10.4%,18.4µM*,8.6%,-2.2%,?
CC(=O)N/C(=C/c1ccc2c(c1)OCO2)C(=O)NCc1ccccc1,-4.8%,-18.9%,0.1%,-2.4%,-0.4%,1.3%
O=C(/C=C/c1ccco1)NC(=S)Nc1cccc(-c2nc3ccccc3o2)c1,-24.7%,-6.3%,3.26µM*,5.9%,-16.4%,4.61µM*
O=C(c1ccc(-c2nnc(Nc3cccc(Cl)c3)c3ccccc23)cc1)N1C[C@H]2C[C@H](C1)c1cccc(=O)n1C2,-4.6%,5.5%,16.4µM*,4.0%,1.5%,?
O=C(CNc1cccc2ccccc12)N/N=C/c1ccc([N+](=O)[O-])o1,-20.4%,-15.8%,4.11µM*,0.0%,-1.6%,6.51µM*
O=C(CCNC(=O)Cn1cnc2ccccc2c1=O)NCCC1=CCCCC1,26.7µM*,-9.6%,-4.2%,-1.1%,-10.0%,?
Cc1ccc(NS(=O)(=O)c2ccc3c(c2)CCCN3C(=O)C2CCC2)c(C)c1,/,-5.8%,?,5.5%,-14.1%,?
Cc1cc(C)c(C(=O)Nn2c(C)nc3ccccc3c2=O)cc1C,3.2%,-7.9%,-21.3%,/,-6.0%,?
O=C(NC(=S)Nc1nc(-c2cccc([N+](=O)[O-])c2)cs1)c1cc(Cl)ccc1Cl,-18.9%,-14.3%,16.4µM*,8.4%,-9.3%,-82.7%
Cc1ccc(-n2ncc3c(N4CCC(C(N)=O)CC4)ncnc32)c(C)c1,-3.4%,18.1%,1.1%,6.8%,-3.8%,?
COc1cccc(C(=O)Nc2cccc(-c3ccc(N4CCOCC4)nn3)c2)c1,-7.0%,-10.1%,?,-8.6%,2.1%,-17.5%
CCOC(=O)c1csc(N)c1-c1ccc([N+](=O)[O-])cc1,?,?,?,/,?,-9.8%
Cn1cccc1-c1cc(C(=O)N/N=C/C=C/c2ccccc2)[nH]n1,-29.5%,21.8%,?,8.3%,-3.8%,?
NC(Cc1cc(I)c(Oc2cc(I)c(O)c(I)c2)c(I)c1)C(=O)O (stereo not drawn),/,?,-13.7%,0.5%,?,6.9%

# Bioassay records as filed in PubChem.
